# Compound activity: PubChem BioAssay, The Scripps Research Institute Molecular Screening Center
# Shown are actives, neighbours in structure and some others; about 1.1% of the full set was active somewhere.
# HTR5A inv ctr = HTR5A inverse agonism, opioid heterodimer counter-screen. 0.083% of 340,000 active. P47898. HTR5A cell line, luminescence. inhibition, % at 9.3 µM. AID 504634; in the data active = inhibition mostly above about 23%, no sharp cut-off; inactive = mostly below about 18%;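 note: 0% = cells with DMSO and 100% = no-cell wells with DMSO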
# MOR-DOR ag-1 = agonists of human mu-delta opioid receptor heterodimerization; P35372+P41143; cells, OPRM1-OPRD1 heterodimerization, luminescence; activation, % at 9.3 µM; 0.3% of 340,000 active; AID 504326;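 note: 0% = vehicle-treated cells and 100% = reference agonist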
# MOR-DOR inv ag = inverse agonists of human mu-delta opioid receptor heterodimerization | P35372+P41143 | cell-based MOR-DOR heterodimer luminescence, inverse agonism | inhibition, % at 9.3 µM | 0.21% of 340,000 active | AID 504357; in the data active = inhibition above about 22%, passing the limit was not always enough;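 note: 0% = cells with DMSO and 100% = wells without cells with DMSO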
# HTR5A ag ctr = HTR5A agonism, opioid heterodimer counter-screen. P47898. HTR5A agonist assay, luminescence, cell-based. activation, % at 9.3 µM. 0.61% of 340,000 active. AID 504692; in the data active = activation mostly above about 9.5%, no sharp cut-off; inactive = mostly below about 7.6%;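 note: 0% = cells with vehicle only and 100% = reference agonist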
# MOR-DOR ag-2 = opioid heterodimer agonism, HTR5A counter-screen | activation, % at 9.3 µM | 13% of 800 active | shares compounds with HTR5A ag ctr | U2OS counter-screen cells, complementation luminescence, 3 h
# HTR5A ag conf = HTR5A (human) agonism, confirmation | shares compounds with HTR5A ag ctr | HTR5A agonist cell assay, luminescence | activation, % at 9.3 µM | 17% of 800 active | AID 504915; in the data active = activation above about 17%;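 note: 0% = cells with vehicle only and 100% = full reference agonist response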
# * = called active by the depositor; . = no result given. Cut-off read from the data, not from the text of the source, unless noted: active = activation above about 18%; inactive = the rest.
SMILES,HTR5A inv ctr,MOR-DOR ag-1,MOR-DOR inv ag,HTR5A ag ctr,MOR-DOR ag-2,HTR5A ag conf
O=S(=O)(c1ccccc1)N(CC(O)Cn1c2ccccc2c2ccccc21)c1ccccc1 (stereo not drawn),-16.2,2.4,-9.7,6.8,.,.
O=c1[nH]c(C2CCN(S(=O)(=O)c3ccc(C(F)(F)F)cc3)CC2)nc2c1nnn2Cc1ccc(F)cc1,-50.5,0.2,-1.1,18.1*,5.7,3.6
CCOC(=O)c1c(S(=O)(=O)N2CCCC(C(=O)Nc3ccc(C)cn3)C2)c(C)n(C)c1C (stereo not drawn),-7.7,-2.0,10.3,2.0,.,.
O=C1CC(c2cccc(Cl)c2)Cc2nc(N3CCN(c4ccccc4)CC3)ncc21 (stereo not drawn),-42.0,-1.6,6.9,16.8*,1.7,2.4
CCCCCCCCCCCCCCCC[n+]1cccc2ccccc21,-36.0,15.3,-74.0,19.8*,494.1*,6.8
Cc1ccc2ccccc2c1CSc1nc(N)nc2c1ncn2CC(C)C,-58.4,-4.0,17.5,15.2*,3.8,1.8
CSc1ccc(CNC(=O)C2Cc3cc(S(=O)(=O)N4CCCCC4)ccc3N2C(C)=O)cc1 (stereo not drawn),-2.6,-0.9,4.7,0.7,.,.
O=C(CC1CC2CCC1C2)OCC(=O)c1c[nH]c2ccccc12 (stereo not drawn),22.1,12.9,-76.1,14.9*,6.2,2.8
Cc1nonc1C(=O)N/N=C/c1ccncc1,11.8,0.9,-6.2,-4.4,.,.
O=C(Nc1ncccc1Cl)C1COc2ccccc2O1 (stereo not drawn),11.2,-1.5,8.3,-2.0,.,.
COc1cc2cnc(-c3ccsc3)cc2cc1OC,-64.0,-3.0,17.6,21.8*,1.2,1.9
OCC#CCSc1nnc(-c2ccncc2)o1,-42.7,-4.5,19.8,15.5*,19.5*,2.0
NC(=O)c1cc([N+](=O)[O-])ccc1NCc1cnccn1,9.1,-1.5,8.4,21.7*,1.3,-0.1
Cc1cccc(NC(=O)c2ccc3[nH]c(=O)c(=O)[nH]c3c2)n1,-7.0,-1.6,8.2,3.7,.,.
COc1ccc(C2NN=C(c3c[nH]c4ccccc34)C2O)cc1 (stereo not drawn),-16.2,3.9,-22.2,4.2,.,.
O=C(Nc1ccc(F)cc1)C(NC1CCCCC1)c1ccccc1 (stereo not drawn),2.6,-0.8,3.7,-1.0,.,.
CCCOn1nnnc1-c1ccccc1,-56.5,0.2,-1.1,20.5*,535.2*,2.6
COc1ccc(C(=O)NNC(=O)CCC(=O)NNC(=O)c2ccc(OC)cc2)cc1,9.4,0.5,-3.5,-3.5,.,.
NC(=O)c1ccc(N=C2C(=O)Nc3ccc([N+](=O)[O-])cc32)cc1,-13.7,0.1,-0.8,4.8,.,.
c1cncc(CNc2nc(-c3cccnc3)nc3ccccc23)c1,-4.2,-4.4,19.7,1.1,.,.
O=C1N(c2ccccc2C(F)(F)F)O[C@@]1(c1ccccc1)C1CCCC1,-78.0,3.8,-22.0,29.0*,-0.9,-3.4
CC(C)C1NC(=S)N(Cc2ccccc2)C1=O (stereo not drawn),8.8,-1.5,8.7,-2.0,.,.
O=C(NC(=S)Nc1nc(-c2ccc(Cl)cc2)cs1)c1cccs1,2.1,-0.8,4.4,-0.8,.,.
Cc1cc(O)c(C(C)C)cc1C1(c2cc(C(C)C)c(O)cc2C)OC(=O)c2ccccc21,-5.1,13.0,-64.7,20.2*,5.7,12.6
OCC[C@@H]1C[C@@H](O)[C@H](O)[C@]2(OCCc3ccccc32)O1,-0.1,-2.0,11.5,-0.8,.,.
SMILES,HTR5A inv ctr,MOR-DOR ag-1,MOR-DOR inv ag,HTR5A ag ctr,MOR-DOR ag-2,HTR5A ag conf
CC(C(=O)OCC(=O)N1CCN(c2ccccc2)CC1)N1C(=O)c2ccccc2C1=O (stereo not drawn),-47.4,-6.2,24.6,18.6*,2.8,0.9
Cc1ccc(SCCC(=O)Nc2ccccc2C(=O)NC(C)C)cc1,-42.1,-1.0,5.1,16.7*,2.6,-2.4
CC(=O)N1CCC(C(=O)NC2CCCc3c2cnn3-c2cc(F)cc(F)c2)CC1 (stereo not drawn),3.4,-1.2,6.4,3.1,.,.
Cc1oc(-c2ccccc2F)nc1CS(=O)(=O)CC(=O)NCCCc1ccccc1,-11.3,-0.7,4.0,-1.5,.,.
C=CCn1c(SCC(=O)NC(=O)NCc2ccco2)nc2sc(C)c(C)c2c1=O,-43.7,14.2,-83.5,16.7*,-2.8,-5.2
Cc1ccsc1C(=O)Nc1ccc(O)c(-c2nc3ccccc3s2)c1,43.4,-4.9,23.8,0.9,.,.
CCc1ccc(C2NC(=S)NC3=C2C(=O)N(c2ccccc2OC)C(c2ccc(CC)cc2)N3)cc1 (stereo not drawn),-16.6,4.5,-28.0,21.6*,7.8,0.5
